In assay [1] the target is Tyrosine-protein kinase Fyn (Homo sapiens) (UniProt P06241). Particulars: at 1 µM.
Assay [2] concerns the target Tyrosine-protein kinase HCK (Homo sapiens) (UniProt P08631). Particulars: at 0.1 µM.
For assay [3] the target is unchanged. Particulars: at 1 µM.
In assay [4] the target is Insulin-like growth factor 1 receptor (Homo sapiens) (UniProt P08069). Particulars: at 0.1 µM.
Assay [5] has the same target. The settings on record: at 1 µM.
Assay [6] deals with Insulin receptor (Homo sapiens) (UniProt P06213). Particulars: at 0.1 µM.
Insulin receptor (Homo sapiens), sequence (P06213 28-758 limits assumed): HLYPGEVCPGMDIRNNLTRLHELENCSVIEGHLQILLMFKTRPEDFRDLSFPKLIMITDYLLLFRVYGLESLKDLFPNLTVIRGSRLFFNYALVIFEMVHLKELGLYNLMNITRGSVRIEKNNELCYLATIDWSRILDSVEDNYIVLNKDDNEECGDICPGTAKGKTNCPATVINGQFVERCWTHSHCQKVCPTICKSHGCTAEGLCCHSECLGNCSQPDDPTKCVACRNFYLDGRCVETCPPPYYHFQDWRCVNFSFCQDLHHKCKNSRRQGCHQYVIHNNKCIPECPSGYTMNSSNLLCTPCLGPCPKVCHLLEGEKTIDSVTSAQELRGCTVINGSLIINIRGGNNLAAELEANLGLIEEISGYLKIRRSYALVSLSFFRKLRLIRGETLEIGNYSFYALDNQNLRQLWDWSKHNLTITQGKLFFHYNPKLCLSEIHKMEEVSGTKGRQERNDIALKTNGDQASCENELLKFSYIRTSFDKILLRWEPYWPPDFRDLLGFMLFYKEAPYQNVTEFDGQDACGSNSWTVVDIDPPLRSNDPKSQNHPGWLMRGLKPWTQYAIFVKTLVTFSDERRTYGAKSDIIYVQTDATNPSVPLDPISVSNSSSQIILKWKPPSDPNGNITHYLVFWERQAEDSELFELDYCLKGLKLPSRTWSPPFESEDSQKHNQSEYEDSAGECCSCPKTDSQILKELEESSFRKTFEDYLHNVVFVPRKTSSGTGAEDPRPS
Insulin receptor (Homo sapiens), sequence (P06213 763-1382 limits assumed): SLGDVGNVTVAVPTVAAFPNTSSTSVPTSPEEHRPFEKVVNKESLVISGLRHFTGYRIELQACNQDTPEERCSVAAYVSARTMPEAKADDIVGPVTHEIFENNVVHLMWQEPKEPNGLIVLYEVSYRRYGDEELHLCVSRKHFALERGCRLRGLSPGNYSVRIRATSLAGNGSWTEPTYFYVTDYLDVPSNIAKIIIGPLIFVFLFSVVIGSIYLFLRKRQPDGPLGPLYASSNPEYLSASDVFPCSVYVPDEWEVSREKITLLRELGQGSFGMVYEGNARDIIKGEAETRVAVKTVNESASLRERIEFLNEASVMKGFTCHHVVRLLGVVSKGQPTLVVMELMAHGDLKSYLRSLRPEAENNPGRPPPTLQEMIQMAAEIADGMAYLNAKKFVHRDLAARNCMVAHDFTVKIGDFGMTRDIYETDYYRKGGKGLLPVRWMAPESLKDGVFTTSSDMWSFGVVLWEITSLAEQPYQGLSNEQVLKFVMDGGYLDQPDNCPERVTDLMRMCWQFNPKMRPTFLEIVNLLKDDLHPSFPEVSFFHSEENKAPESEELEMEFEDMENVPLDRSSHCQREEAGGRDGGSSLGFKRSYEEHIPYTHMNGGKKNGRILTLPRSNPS
For assay [7] the target is unchanged. Particulars: at 1 µM.
Assay [8] concerns the target Insulin receptor-related protein (Homo sapiens) (UniProt P14616). Particulars: at 0.1 µM.
Assay [9] shares this target. Particulars: at 1 µM.
The target in assay [10] is T1, Tyrosine-protein kinase ITK/TSK (Homo sapiens) (UniProt Q08881).
T1 sequence (whole entry): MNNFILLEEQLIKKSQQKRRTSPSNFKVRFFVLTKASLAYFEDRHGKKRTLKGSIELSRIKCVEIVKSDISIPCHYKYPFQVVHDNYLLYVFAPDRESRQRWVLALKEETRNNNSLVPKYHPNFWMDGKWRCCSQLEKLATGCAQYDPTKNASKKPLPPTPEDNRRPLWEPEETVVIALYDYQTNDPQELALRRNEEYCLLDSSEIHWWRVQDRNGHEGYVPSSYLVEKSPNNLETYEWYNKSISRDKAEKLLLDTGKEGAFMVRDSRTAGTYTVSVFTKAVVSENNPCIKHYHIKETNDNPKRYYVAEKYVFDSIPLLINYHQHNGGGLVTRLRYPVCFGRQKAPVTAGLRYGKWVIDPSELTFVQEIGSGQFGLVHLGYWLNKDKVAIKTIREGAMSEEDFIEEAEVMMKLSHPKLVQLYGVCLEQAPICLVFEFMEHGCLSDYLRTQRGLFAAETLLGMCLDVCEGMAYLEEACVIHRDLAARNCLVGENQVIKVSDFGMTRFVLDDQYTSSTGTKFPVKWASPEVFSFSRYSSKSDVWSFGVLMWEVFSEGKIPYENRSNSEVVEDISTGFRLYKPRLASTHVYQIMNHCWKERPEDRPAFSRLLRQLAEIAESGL
The settings on record: at 0.1 µM.

Assay [11] has as its target T1, Tyrosine-protein kinase ITK/TSK (Homo sapiens). The settings on record: at 1 µM.
Assay [12] deals with Tyrosine-protein kinase JAK1 (Homo sapiens) (UniProt P23458). The settings on record: at 0.1 µM.
Tyrosine-protein kinase JAK1 (Homo sapiens), sequence (P23458 whole entry): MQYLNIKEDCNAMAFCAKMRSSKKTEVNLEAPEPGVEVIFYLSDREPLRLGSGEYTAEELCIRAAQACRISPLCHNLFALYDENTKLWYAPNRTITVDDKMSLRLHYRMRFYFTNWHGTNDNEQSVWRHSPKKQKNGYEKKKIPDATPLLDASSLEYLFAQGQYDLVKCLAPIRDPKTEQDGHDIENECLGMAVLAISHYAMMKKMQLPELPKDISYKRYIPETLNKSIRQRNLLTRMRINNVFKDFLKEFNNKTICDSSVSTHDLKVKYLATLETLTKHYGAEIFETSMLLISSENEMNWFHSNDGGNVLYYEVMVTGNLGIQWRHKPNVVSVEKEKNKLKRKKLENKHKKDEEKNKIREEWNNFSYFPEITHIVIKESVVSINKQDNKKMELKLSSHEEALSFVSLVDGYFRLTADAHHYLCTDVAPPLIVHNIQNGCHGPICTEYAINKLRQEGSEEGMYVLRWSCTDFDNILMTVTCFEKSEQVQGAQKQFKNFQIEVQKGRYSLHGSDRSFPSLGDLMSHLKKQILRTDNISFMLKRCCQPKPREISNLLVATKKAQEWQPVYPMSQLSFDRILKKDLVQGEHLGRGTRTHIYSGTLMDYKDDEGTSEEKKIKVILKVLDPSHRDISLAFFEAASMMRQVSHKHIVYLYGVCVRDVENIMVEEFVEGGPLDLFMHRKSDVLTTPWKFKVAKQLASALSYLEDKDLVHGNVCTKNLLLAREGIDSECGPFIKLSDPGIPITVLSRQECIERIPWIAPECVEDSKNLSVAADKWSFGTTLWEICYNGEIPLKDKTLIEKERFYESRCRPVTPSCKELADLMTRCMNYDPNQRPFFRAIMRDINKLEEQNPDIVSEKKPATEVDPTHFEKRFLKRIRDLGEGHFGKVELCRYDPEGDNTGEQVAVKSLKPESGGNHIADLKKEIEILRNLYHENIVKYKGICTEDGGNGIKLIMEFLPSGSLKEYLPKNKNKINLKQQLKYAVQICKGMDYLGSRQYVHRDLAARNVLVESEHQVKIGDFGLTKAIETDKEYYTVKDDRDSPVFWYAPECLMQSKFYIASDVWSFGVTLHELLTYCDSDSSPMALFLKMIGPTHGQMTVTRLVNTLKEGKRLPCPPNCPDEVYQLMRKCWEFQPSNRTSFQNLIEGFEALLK
The target is the same in assay [13]. The settings on record: at 1 µM.
Assay [14] has as its target Tyrosine-protein kinase JAK2 (Homo sapiens) (UniProt O60674). The settings on record: at 0.1 µM.
Assay [15] shares this target. The settings on record: at 1 µM.
Assay [16] concerns the target T2, Tyrosine-protein kinase JAK3 (Homo sapiens) (UniProt P52333).
T2 sequence (whole entry): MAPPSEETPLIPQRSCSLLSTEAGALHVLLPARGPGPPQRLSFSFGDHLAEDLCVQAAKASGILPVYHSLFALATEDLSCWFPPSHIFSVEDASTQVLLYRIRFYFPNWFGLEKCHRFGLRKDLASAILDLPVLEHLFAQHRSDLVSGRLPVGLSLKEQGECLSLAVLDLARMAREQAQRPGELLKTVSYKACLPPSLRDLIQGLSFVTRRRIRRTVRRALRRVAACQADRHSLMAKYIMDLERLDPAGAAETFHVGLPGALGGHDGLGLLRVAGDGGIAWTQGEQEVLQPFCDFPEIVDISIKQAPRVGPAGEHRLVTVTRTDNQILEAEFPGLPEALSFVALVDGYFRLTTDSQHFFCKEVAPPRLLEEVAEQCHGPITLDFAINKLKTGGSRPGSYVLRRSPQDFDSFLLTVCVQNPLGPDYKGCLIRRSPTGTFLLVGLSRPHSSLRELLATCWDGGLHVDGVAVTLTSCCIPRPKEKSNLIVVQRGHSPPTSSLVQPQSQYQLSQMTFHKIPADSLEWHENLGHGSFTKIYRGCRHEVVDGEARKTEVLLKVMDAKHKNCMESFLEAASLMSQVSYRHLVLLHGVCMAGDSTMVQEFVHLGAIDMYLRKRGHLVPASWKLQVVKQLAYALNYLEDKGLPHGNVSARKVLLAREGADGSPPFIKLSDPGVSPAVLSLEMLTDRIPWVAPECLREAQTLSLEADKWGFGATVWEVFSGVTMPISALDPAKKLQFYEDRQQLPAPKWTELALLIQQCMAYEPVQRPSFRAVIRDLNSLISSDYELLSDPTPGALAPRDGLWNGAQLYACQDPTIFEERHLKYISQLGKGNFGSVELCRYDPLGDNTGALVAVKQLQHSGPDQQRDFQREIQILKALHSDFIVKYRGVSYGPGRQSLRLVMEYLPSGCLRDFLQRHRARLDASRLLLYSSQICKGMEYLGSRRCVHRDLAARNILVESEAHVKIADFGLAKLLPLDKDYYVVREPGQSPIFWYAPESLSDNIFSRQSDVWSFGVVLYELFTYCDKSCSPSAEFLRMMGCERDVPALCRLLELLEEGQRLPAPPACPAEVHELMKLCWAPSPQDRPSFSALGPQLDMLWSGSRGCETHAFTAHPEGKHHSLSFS
Particulars: at 0.1 µM.

The target of assay [17] is T2, Tyrosine-protein kinase JAK3 (Homo sapiens). Particulars: at 1 µM.
The target of assay [18] is Vascular endothelial growth factor receptor 2 (Homo sapiens) (UniProt P35968). Particulars: at 0.1 µM.
The target is the same in assay [19]. The settings on record: at 1 µM.
Assay [20] addresses Mast/stem cell growth factor receptor Kit (Homo sapiens) (UniProt P10721). The settings on record: at 0.1 µM.

Each structure is given as a SMILES string.

Mast/stem cell growth factor receptor Kit (Homo sapiens), sequence (P10721 whole entry): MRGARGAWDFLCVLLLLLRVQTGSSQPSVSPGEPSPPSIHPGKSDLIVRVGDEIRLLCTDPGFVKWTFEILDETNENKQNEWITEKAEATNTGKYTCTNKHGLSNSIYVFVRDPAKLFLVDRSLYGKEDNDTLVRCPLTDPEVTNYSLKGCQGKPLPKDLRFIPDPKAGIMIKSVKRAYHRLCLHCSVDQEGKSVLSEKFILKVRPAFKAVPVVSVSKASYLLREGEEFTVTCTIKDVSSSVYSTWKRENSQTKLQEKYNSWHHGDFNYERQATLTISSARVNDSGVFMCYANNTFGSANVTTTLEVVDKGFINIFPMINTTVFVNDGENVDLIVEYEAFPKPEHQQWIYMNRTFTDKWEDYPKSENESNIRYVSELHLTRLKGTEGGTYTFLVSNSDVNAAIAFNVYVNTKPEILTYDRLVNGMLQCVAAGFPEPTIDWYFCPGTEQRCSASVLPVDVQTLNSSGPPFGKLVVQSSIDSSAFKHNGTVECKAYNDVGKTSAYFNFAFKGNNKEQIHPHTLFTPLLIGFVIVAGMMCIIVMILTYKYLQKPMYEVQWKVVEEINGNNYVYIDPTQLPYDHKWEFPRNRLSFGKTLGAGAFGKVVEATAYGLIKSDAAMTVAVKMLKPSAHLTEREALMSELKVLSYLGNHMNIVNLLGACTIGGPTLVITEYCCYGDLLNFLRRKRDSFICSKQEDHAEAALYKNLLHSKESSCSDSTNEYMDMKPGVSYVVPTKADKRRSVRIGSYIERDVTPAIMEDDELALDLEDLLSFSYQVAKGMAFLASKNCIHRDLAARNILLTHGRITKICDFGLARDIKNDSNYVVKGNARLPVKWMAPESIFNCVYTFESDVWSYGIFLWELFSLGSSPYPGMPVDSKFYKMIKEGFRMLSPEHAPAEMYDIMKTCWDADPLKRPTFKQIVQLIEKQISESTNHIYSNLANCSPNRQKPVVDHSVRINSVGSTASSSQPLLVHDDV
Tyrosine-protein kinase HCK (Homo sapiens), sequence (P08631 2-526 limits assumed): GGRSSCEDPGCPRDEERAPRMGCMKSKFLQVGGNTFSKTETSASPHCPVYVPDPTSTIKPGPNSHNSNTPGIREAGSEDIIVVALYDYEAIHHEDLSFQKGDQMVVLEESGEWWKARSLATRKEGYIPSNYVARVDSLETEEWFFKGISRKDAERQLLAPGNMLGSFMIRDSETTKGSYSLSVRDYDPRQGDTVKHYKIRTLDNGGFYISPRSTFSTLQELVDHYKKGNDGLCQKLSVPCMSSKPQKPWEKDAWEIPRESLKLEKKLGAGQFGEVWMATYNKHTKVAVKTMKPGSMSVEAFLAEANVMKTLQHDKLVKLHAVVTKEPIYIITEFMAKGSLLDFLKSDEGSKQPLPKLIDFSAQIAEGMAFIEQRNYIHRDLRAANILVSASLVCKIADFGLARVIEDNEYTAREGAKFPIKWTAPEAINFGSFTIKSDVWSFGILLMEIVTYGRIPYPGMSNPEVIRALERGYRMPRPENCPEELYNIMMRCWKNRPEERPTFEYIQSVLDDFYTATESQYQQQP
Tyrosine-protein kinase Fyn (Homo sapiens), sequence (P06241 2-537 limits assumed): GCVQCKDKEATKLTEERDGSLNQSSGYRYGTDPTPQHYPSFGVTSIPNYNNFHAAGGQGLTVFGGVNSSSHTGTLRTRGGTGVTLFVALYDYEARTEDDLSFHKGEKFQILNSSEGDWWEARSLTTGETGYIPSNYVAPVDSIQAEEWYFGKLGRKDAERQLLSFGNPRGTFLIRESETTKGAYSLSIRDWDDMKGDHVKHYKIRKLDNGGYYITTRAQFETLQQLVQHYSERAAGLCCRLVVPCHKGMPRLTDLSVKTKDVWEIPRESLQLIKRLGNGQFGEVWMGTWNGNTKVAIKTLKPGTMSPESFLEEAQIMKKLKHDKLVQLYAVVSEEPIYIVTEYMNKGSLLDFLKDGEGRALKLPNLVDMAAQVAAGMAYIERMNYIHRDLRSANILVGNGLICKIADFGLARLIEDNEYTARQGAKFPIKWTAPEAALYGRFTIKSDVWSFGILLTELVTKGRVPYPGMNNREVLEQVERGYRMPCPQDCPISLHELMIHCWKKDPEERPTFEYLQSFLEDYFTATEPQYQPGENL

As usually defined, the inhibition is the relative decrease from the control value, in per cent. In the case of `COC(=O)c1sc(-n2cnc3cc(OC)c(OC)cc32)cc1OCc1ccccc1C(F)(F)F`, the inhibition in assay [1] was determined as 56.3%; in assay [2], 9.79%; in [3], 28.1%; in assay [4] it was 0.42%; in assay [5] it was 0.25%; in assay [6] it was 5.09%. For the same compound, the inhibition is 5.96% in assay [7]; 1.78% in assay [8]; -0.14% in assay [9]; 1.1% in [10]; 1.09% in assay [11]; 3.38% in assay [12]. Besides, the inhibition in [13] is -0.23%; in [14], 0.91%; in assay [15], 5.28%; in assay [16], 0.11%; in assay [17], 10.7%; in assay [18] it was 15.2%. Moreover, the values for the inhibition in [19] and in assay [20] were 49.6% and 2.41%, respectively.

Take `COc1ccc(CNC(=O)c2ccc(-c3cc(-c4nnc(C)o4)ccc3C)cc2)cc1`: the inhibition in assay [1] was 2.79%; in assay [2], 5.56%; in assay [3] it was 4.62%; in assay [4], -2.65%; in [5], 0.47%; in assay [6], 0.9%. Besides, the inhibition in assay [7] is 0.55%; in assay [8], 0.27%; in assay [9], 0.52%; in [10], 2.25%; in [11] it was 2.72%; in assay [12], 7.51%. In addition, the inhibition worked out at 19.9% in assay [13]; 1.15% in assay [14]; 1.48% in assay [15]; 1.7% in assay [16]; 3% in [17]; 5.17% in assay [18]. For the same compound, the inhibition in assay [19] worked out at 9.11%; in [20], 2.42%.

With `CCCN1CCC(c2ccc(Nc3nc(Nc4cc(F)ccc4C(N)=O)c4cc[nH]c4n3)c(OC)c2)CC1`, the inhibition in [1] is 25.1%; in [2], 5.95%; in [3] it was 11.5%; in [4], 91.8%; in [5], 93.6%; in assay [6] it was 97.5%. For the same compound, the inhibition is 97.3% in assay [7]; 93.3% in assay [8]; 97.2% in assay [9]; 1.62% in [10]; 7.34% in assay [11]; 2.55% in assay [12]. In addition, the inhibition in assay [13] is 20.8%; in [14] it was 0.71%; in assay [15] it was 2.85%; in assay [16] it was -0.92%; in assay [17], 0.07%; in [18], 6.99%. Also, the inhibition worked out at 18.6% in [19] and 7.64% in assay [20].

On to `Fc1ccc(-c2nn3ncccc3c2-c2ccnc(Nc3ccc4c(c3)OCCO4)n2)cc1`, for which the inhibition came out at 88% in [1]; 26.3% in assay [2]; 71.5% in [3]; 8.14% in assay [4]; 3.49% in assay [5]; 7.04% in assay [6]. Also, the inhibition in assay [7] stood at 18.3%; in [8] it was 2.61%; in assay [9], 1.61%; in assay [10], 1.51%; in assay [11], 0.31%; in assay [12] it was 3.02%. Further, the inhibition in assay [13] was 2.04%; in assay [14] it was 0.34%; in [15], 1.88%; in assay [16], -0.15%; in assay [17] it was -1.41%; in assay [18] it was 30.6%. Besides, the inhibition in assay [19] stood at 75.5%; in assay [20], 60.7%.

Turning to `O=S(=O)(CCNCc1ccc(-c2ccc3ncnc(Nc4ccc(OCc5cccc(F)c5)c(Cl)c4)c3c2)o1)c1ccccc1`, the inhibition is 4.09% in assay [1]; 7.05% in [2]; 8.65% in [3]; 4.87% in [4]; 7.55% in [5]; 3.73% in assay [6]. Also, the inhibition was found to be 6.24% in [7]; 4.04% in [8]; 4.07% in assay [9]; 0.82% in assay [10]; 2.79% in assay [11]; 3.16% in assay [12]. Besides, the inhibition is 5.23% in [13]; 1.04% in assay [14]; 1.11% in assay [15]; -3.52% in [16]; -1.28% in [17]; 5.96% in [18]. The inhibition in assay [19] is 8.62%; in assay [20], 6.8%.

Take `CCN(CC)S(=O)(=O)c1ccc(OC)c(Nc2ncc(-c3ccccc3)o2)c1`: the inhibition in assay [1] was determined as 45.2%; in assay [2], 7.41%; in assay [3], 28.1%; in [4] it was 7.86%; in assay [5] it was 7.98%; in [6], 2.78%. In addition, the inhibition in assay [7] worked out at 2.35%; in [8], 0.57%; in assay [9], 0.72%; in [10], 0.31%; in [11], 2.62%; in assay [12] it was 1.87%. Also, the inhibition in assay [13] is 0.33%; in assay [14] it was 0.36%; in assay [15], 1.73%; in assay [16] it was -0.47%; in assay [17], 2.16%; in assay [18], 31.3%. For the same compound, the inhibition stood at 68% in assay [19] and 33.5% in assay [20].

Consider `COc1cc2ncn(-c3cc(OCc4ccccc4C(F)(F)F)c(C(=O)N(C)C)s3)c2cc1OC`, for which the inhibition was 8.11% in assay [1]; 2.13% in [2]; 10.1% in assay [3]; 1.61% in assay [4]; -0.15% in [5]; 2.79% in [6]. The inhibition in assay [7] was 1.7%; in assay [8] it was -2.24%; in [9] it was -0.76%; in assay [10] it was 0.81%; in assay [11], 1.76%; in [12] it was -1.58%. Further, the inhibition was 8.12% in assay [13]; 0.32% in assay [14]; -0.19% in assay [15]; -0.48% in assay [16]; 14.7% in assay [17]; 6.67% in assay [18]. In addition, the inhibition in assay [19] is 27.5%; in assay [20] it was 0.26%.

For the origin of these results see ChEMBL document CHEMBL1961873, “Compounds: GSK PKIS; Assays: Nanosyn kinase panel” (2012).
